# Rows were chosen to be rich in hits. Some 3.3% of all compounds tested hit in one or more screens of this group.
# USP1-UAF1 inh: Inhibitors of USP1/UAF1: Primary Screen | Potency, µM (highest dose often 57.1 µM), without a hit: top-dose activity change, negative = inhibition, usual class: inhibitors | 0.23% of 390,000 active | recombinant USP1/UAF1, Ub-Rhodamine cleavage fluorescence | Ubiquitin carboxyl-terminal hydrolase 1 (Homo sapiens), O94782 | AID 743255, 2014; note: potency is the fitted concentration of half-maximal effect; nearly all actives have a fitted effect of over 60% in size
#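 Step one: compound is pinned into 1nM USP1/UAF1 in HEPES pH 7.8 buffer with TCEP. Step two: 15 min room-temperature incubation. Step three: Ub-Rho (150nM final) starts cleavage, tracked by fluorescence over six one-minute reads.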
# PLK1 PBD block: qHTS for Inhibitors of PLK1-PDB (polo-like kinase 1 - polo-box domain): Primary Screen; Serine/threonine-protein kinase PLK1 (Homo sapiens), P53350; Plk1 PBD binding of FITC phosphopeptide, fluorescence polarization; Potency, µM, without a hit: max response, negative = inhibition, actives largely listed as inhibitors; 2.8% of 360,000 active; note: potency is the fitted concentration of half-maximal effect; series mostly up to about 57 µM; nearly all actives have a fitted effect of over 65% in size
# PI5P4Ka inh: qHTS for Inhibitors of phosphatidylinositol 5-phosphate 4-kinase (PI5P4K); Phosphatidylinositol 5-phosphate 4-kinase type-2 alpha (Homo sapiens), P48426; PI5P4Kalpha enzyme, ADP-Glo luminescence, 60 min; hits give low values; max response, %; 1.2% of 330,000 active; active = max response of -50% or lower; inconclusive = between -30% and -50%; inactive = -30% or higher; note: value at the top dose of about 77 µM
#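 ADP-Glo luminescence end-point after a 60 min room-temperature kinase reaction. PI5P4Kalpha and substrate in HEPES pH 7.4 buffer with EGTA, 0.1% CHAPS and 5% DMSO; ATP at 5 microM final.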
# WRN inhibitor: qHTS for Inhibitors of WRN Helicase; Bifunctional 3'-5' exonuclease/ATP-dependent helicase WRN (Homo sapiens), Q14191; WRN helicase unwinding, fluorescent forked duplex, kinetic; Potency, µM (series often up to 114 µM), for inactives: at the top dose activity change, negative = inhibition, usual class: inhibitors; 0.46% of 360,000 active; AID 651768, 2012; note: potency is the fitted concentration of half-maximal effect; nearly all actives have a fitted effect of over 55% in size
#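 Kinetic fluorescence helicase assay: unwinding of a quenched forked DNA duplex (100 nM final) with 2 mM ATP final raises red fluorescence (525/598 nm). Compounds sat 15 min at room temperature with 20 nM WRN beforehand.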
# USP2a inh: qHTS Assay for Inhibitors of Ubiquitin-specific Protease USP2a Using CHOP2 as the Reporter. USP2 core, Ub-CHOP2 coupled fluorogenic reporter, 485/531. Potency, µM (titrated, usually from 38.3 µM), for the others: top-dose activity change, negative = inhibition, usual class: inhibitors. 0.01% of 330,000 active. AID 463254, 2010;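 note: potency is the fitted concentration of half-maximal effect; plate controls were DMSO wells for no effect and full inhibition by NEM control for full effect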
# Target sequence (O75604 whole entry, looked up): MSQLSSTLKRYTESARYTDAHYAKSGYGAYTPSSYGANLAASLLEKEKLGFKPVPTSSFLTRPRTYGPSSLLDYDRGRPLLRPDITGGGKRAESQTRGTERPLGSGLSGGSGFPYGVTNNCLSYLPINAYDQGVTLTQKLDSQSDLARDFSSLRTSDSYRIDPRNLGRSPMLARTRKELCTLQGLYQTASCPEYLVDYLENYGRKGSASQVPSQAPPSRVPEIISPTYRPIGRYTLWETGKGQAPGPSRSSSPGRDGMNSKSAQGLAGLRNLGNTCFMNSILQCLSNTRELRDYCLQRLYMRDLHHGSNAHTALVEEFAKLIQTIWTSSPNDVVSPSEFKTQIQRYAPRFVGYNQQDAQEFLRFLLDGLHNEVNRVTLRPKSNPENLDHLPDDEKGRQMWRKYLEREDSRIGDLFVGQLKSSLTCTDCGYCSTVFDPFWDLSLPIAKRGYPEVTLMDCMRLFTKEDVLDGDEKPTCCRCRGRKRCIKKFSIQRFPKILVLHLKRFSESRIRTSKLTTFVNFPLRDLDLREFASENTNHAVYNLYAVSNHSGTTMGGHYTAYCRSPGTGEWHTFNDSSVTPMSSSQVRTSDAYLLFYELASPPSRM
#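 Deubiquitinase activity read as fluorescence (485/531 nm) after Ub-CHOP2 cleavage activates the enterokinase reporter on its substrate; USP2 core 10nM, Ub-CHOP2 and substrate 25nM each, 30min compound preincubation then 60min RT; data normalized to NEM, curves fitted.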
# * hit, by the source's call; ? = inconclusive; · = no result given; [ ] = remark or other dose. Unless noted, calls come from the whole dose curve; as a rule, active = well fitted curve in the direction sought with a large enough effect; inconclusive = small, poorly fitted or top-dose-only effect, or another doubt; inactive = no such curve, though single readings can be large; an effect the other way counts as inactive or inconclusive. Unless noted, % is set by controls: 0 for no effect and ±100 for the full control effect.
SMILES,USP1-UAF1 inh,PLK1 PBD block,PI5P4Ka inh,WRN inhibitor,USP2a inh
CCNC(=O)CC1C(=O)N(c2cccc(OC)c2)C(=O)N1Cc1ccc(OC)c(OC)c1 (stereo not given),-6.5%,·,·,·,·
COc1ccc(Cl)cc1C(=O)Nc1ccc(NC(C)=O)cc1,-13.4%,5.2%,-2.4,-5.0%,2.5%
O=S(=O)(c1ccccc1)C(/C=N\O)/C=C/c1ccccc1 (stereo not given),4.7%,2.99µM*,1.4,?,2.2%
CCCCCNC(=O)C(c1ccncc1)n1c(=O)c(-c2ccco2)nc2ccccc21 (stereo not given),·,?,?,0.2%,·
Cc1ccc(-c2cc(C(=O)NCc3ccccn3)c3ccccc3n2)cc1C,-12.9%,23.8µM*,3.6,-7.7%,-1.0%
CC(C)c1nc2ccccc2c2nnc(SCC(=O)NCc3ccco3)n12,-11.8%,29.9µM*,·,3.6%,1.7%
Cc1cccc(CS(=O)(=O)c2ncc(Cl)c(C(=O)Nc3c(C)cccc3C)n2)c1,?,18.9µM*,-5.9,-7.9%,2.0%
CCOc1ccc(NC2=CC(=O)C(=O)c3ccccc32)cc1,25.1µM*,-1.7%,-2.4,-15.3%,·
COc1ccccc1C(=O)Nc1ccc2c(c1)nc1n2CCN(C2CCCCC2)C1,-5.6%,16.8µM*,-20.4,-10.5%,3.5%
CCc1ccccc1NC(=O)CN1C(=O)C2CCCN2c2ccc(S(=O)(=O)N(CC)CC)cc21 (stereo not given),-12.3%,·,·,·,·
O=C(NC1CCN(C(=S)NCCc2ccccc2)CC1)C1CC1,-17.8%,-13.8%,0.4,3.9%,4.2%
CC(C)Cc1nn2c(=O)cc(COC(=O)c3ccc(NC(=O)C4CCCCC4)cc3)nc2s1,-11.5%,·,·,·,·
COC(=O)c1ccc(-c2noc(CN(Cc3nccn3C)C(C)C)n2)cc1,-12.8%,16.8µM*,-6.0,14.0%[57.1 µM],10.1%
COC(=O)CN1C(=S)N(c2ccc(OC)cc2)C(=O)/C1=C/c1ccc(OC)cc1,-21.5%,-10.6%,2.1,-1.3%,-5.6%
CCn1nnnc1NCc1ccc(N2CCCC2)cc1,-3.5%,3.77µM*,?,-2.7%,-0.8%
Cc1cccc(Nc2nnc(-c3ccc(C)c(S(=O)(=O)NCC4CCCO4)c3)c3ccccc23)c1 (stereo not given),-16.2%,·,·,·,·
Cc1cccc(-c2ccc3ncnc(N(C)Cc4ccco4)c3c2)c1,·,·,·,·,-0.7%
Brc1cccc(-c2nn(-c3ccccc3)c3c2cnc2cc4c(cc23)OCO4)c1,-20.1%,·,·,·,·
COc1ccc(N2CCN(CCCNC(=O)c3cnn(-c4ccc(F)cc4)c3-n3cccc3)CC2)cc1,-9.0%,·,·,·,·
CCCNC(=S)N1CCC(NC(=O)C2CCCCC2)CC1,-19.9%,23.8µM*,-21.1,7.4%,0.0%
Cc1csc(CNc2ncnc3ccc(-c4ccco4)cc23)c1,·,·,·,·,0.0%
CN(C)c1ccc(C=c2c3cc(O)ccc3n3c2cc(-c2ccccc2)[n+]3C)cc1,28.2µM*,?,-53.7*,17.8µM*,·
O=C(CNc1ccccc1)N/N=C/c1ccc2c(c1)OCO2,-22.8%,23.8µM*,-15.2,3.6%,-0.3%
Cc1ccc(CSC2=Nc3ccccc3C3=NC(CCC(=O)N4CCN(c5ccccc5)CC4)C(=O)N23)cc1 (stereo not given),-17.8%,·,·,·,·
O=C(CSc1ncccc1C(=O)O)NC1CCCCCCC1,-8.0%,26.7µM*,-6.5,-5.4%,1.8%
SMILES,USP1-UAF1 inh,PLK1 PBD block,PI5P4Ka inh,WRN inhibitor,USP2a inh
CCCC(=O)OCc1cnc(C)c2oc(=O)c(C(=O)Nc3ccc(F)cc3C)cc12,-13.3%,·,·,·,·
CCc1ccc(CNC(=O)C2Cc3cc(S(=O)(=O)N4CCCCCC4)ccc3N2C(C)=O)cc1 (stereo not given),-19.3%,·,·,·,·
CN(C)C(=O)CSc1nnc(-c2cccnc2)n1-c1ccccc1,-3.1%,-10.7%,7.4,1.6%,1.4%
O=C(NCc1cccnc1)C1CC(c2ccccc2O)=NO1 (stereo not given),-6.9%,-8.3%,5.4,-24.5%,-1.0%
COc1ccc(-c2noc(CC(=O)Nc3ccc(F)cc3F)n2)cc1,-10.9%,·,·,·,·
CCN(CC)c1ccc(/C=C(\C#N)C(N)=O)cc1,-3.6%,17.9%,-2.3,-5.2%,6.1%
COc1cc(Cl)cc(C(c2c(C(=O)O)[nH]c3ccccc23)c2c(C(=O)O)[nH]c3ccccc23)c1O,?,23.8µM*,-5.3,-8.2%[11.6 µM],0.3%
Oc1ccc(F)c2cccnc12,-13.2%,5.32µM*,?,4.5%,2.4%
Fc1ccc(Nc2nc3nonc3nc2Nc2cccc(C(F)(F)F)c2)cc1,5.3%,·,·,·,·
Cc1c(Br)c(O)c(Br)c(O)c1/C=N/n1c(-c2ccccc2)n[nH]c1=S,-9.6%,2.99µM*,-83.0*,44.7µM*,4.0%
O=C(/C=C/C(=O)N1CCc2ccccc2C1)N1CCc2ccccc2C1,?,-5.8%,1.0,0.4%,3.7%
Cc1cc(Cl)c2oc(C(=O)N3CCOCC3)c(C)c2c1,-7.5%,4.4%,-3.5,-1.9%,·
CCOC(=O)C1=C(C)Nc2nc(=S)[nH]n2C1c1ccc(Cl)cc1 (stereo not given),-8.0%,23.8µM*,-60.0*,0.6%,0.7%
Cc1ccc(-c2cc3nc(-c4ccccc4)cc(N4CCOCC4)n3n2)cc1,-13.8%,26.7µM*,1.7,2.8%,-6.1%
Cc1cc(-c2ccccc2)nc(N(C)NC(=O)C2CC2)c1S(C)(=O)=O,-4.5%,-4.0%,6.9,-2.6%,-0.7%
C[n+]1c(-c2ccccc2)cc2c(=Cc3ccc([N+](=O)[O-])cc3)c3ccccc3n21,3.55µM*,2.12µM*,?,?,·
NS(=O)(=O)c1ccc(NC(=S)NC(=O)c2ccc(Br)o2)cc1,-19.3%,21.2µM*,-19.9,9.1%[57.1 µM],-0.1%
Cc1ccc(CSc2nc3cccnc3n2Cc2ccc(C(=O)NC3CCCCC3)cc2)cc1,-16.4%,·,·,·,·
COc1cccc(-c2ccc3c(N)c(C(=O)NCc4ccc(Cl)cc4)sc3n2)c1,-20.7%,·,·,·,·
CCOC(=O)c1sc(=S)n(C)c1NC(=O)c1ccccc1,-7.7%,7.52µM*,?,?,4.4%
O=C1c2cccc3c(O)ccc(c23)C(=O)N1c1ccc(Cl)cc1,28.2µM*,4.74µM*,?,?,?

# High-throughput results deposited in PubChem BioAssay by National Center for Advancing Translational Sciences (NCATS).
